This is a sample that favours compounds with a hit; in the whole collection about 9.3% have one here.
FLuc modulator = qHTS profiling assay for firefly luciferase inhibitor/activator using purifed enzyme and Km concentrations of substrates (counterscreen for miR-21 project) | 360,000 tested, 6.9% active | Potency, µM (titrated, usually from 57.5 µM), for the others: at the top dose activity change, negative = inhibition, actives largely listed as inhibitors | purified FLuc, Km substrates, luminescence inhibition;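 note: plate controls were vehicle for no effect and reference inhibitor for full effect; nearly all actives have a fitted effect of over 55% in size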
Target sequence (P08659 whole entry, looked up): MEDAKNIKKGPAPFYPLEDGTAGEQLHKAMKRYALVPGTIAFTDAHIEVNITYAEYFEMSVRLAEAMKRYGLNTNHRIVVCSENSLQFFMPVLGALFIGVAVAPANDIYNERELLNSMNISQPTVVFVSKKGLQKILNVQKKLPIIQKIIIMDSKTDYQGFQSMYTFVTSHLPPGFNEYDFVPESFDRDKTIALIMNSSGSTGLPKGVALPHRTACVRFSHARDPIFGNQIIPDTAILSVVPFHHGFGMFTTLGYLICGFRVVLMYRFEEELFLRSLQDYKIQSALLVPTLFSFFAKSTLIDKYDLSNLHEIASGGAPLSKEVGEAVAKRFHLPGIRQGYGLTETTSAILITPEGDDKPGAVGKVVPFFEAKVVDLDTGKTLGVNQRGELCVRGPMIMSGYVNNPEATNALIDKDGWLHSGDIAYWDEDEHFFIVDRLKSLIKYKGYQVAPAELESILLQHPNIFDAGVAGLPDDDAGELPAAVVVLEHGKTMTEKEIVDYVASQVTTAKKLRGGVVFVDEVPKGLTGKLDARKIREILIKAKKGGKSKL
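Purified P. pyralis luciferase, 10 nM final, with Km-level 10 uM D-luciferin and 10 uM ATP in 50 mM Tris acetate pH 7.5, 10 mM Mg acetate, 0.01% Tween-20, 0.05% BSA; 6-point qHTS titration about 60 µM downward; luminescence read.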
ELG1 genotox = qHTS screen for small molecules that induce genotoxicity in human embryonic kidney (HEK293T) cells expressing luciferase-tagged ELG1; HEK293T ELG1-luciferase reporter, luminescence, 16 h; Potency, µM (highest dose often 46 µM), for the others: at the top dose activity change, positive = activation, hits mostly activators; 330,000 tested, 1.3% active; AID 504466, 2011; note: % of control where 0% means no effect; nearly all actives have a fitted effect of over 60% in size
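Quantitative HTS format in 1536-well plates. HEK293T ELG1-luciferase reporter cells receive test compound and are incubated 16 hr at 37 °C, 5% CO2; ONE-Glo added, 30 min room temperature, then luminescence read.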
Rab9 promoter act = qHTS Assay for Rab9 Promoter Activators; Potency, µM (highest dose often 9.22 µM), for inactives: top-dose activation, negative = inhibition, usual class: activators; Huh7 Rab9 promoter-luciferase reporter, luminescence, 24 h; 320,000 tested, 2.8% active; note: % of control where 0% means no effect; nearly all actives have a fitted effect of over 60% in size
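Luminescence read-out: Huh7 cells stably expressing Rab9-luciferase, treated 24 h with compound at 37 °C, then lysed with luciferase reagent for 10 min at ambient before reading.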
SMN2 splice enh = qHTS Assay for Enhancers of SMN2 Splice Variant Expression; HEK293 SMN2-luciferase splicing reporter, luminescence, 30-36 h; Potency, µM (top dose mostly 46.1 µM), for inactives: at the top dose activity change, positive = activation, usual class: activators; 210,000 tested, 2.8% active; AID 1458, 2008; note: % of control where 0% means no effect; nearly all actives have a fitted effect of over 55% in size
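qHTS luciferase splicing reporter: luminescence rises when SMN2 exon 7 is included in transfected HEK293 cells. Compound exposure lasted 30-36 h at 37C, with 4.5 mM final sodium butyrate as control, followed by a ONE-Glo read.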
ELG1 DNA repair = qHTS screen for small molecules that inhibit ELG1-dependent DNA repair in human embryonic kidney (HEK293T) cells expressing luciferase-tagged ELG1 | HEK293T ELG1-luciferase reporter, luminescence, 16 h; DNA damage induced by 5-fluorouridine | Potency, µM (titrated, usually from 46.1 µM), for the others: top-dose activity change, negative = inhibition, hits mostly inhibitors | 330,000 tested, 2.3% active | AID 504467, 2011; note: % is set by controls: 0 for no effect and ±100 for the full control effect; nearly all actives have a fitted effect of over 55% in size
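Step one: seed 2,000 cells per well. Step two: pin-transfer compound or DMSO alongside 5-fluorouridine. Step three: incubate 16 hr, 37 °C, 5% CO2. Step four: add ONE-Glo, wait 30 min, read luminescence.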
NPC1 promoter act = qHTS Assay for NPC1 Promoter Activators; Huh7 NPC1 promoter luciferase reporter, 24 h; Potency, µM (top dose mostly 9.22 µM), inactives show top-dose activation, hits mostly activators; 320,000 tested, 2.4% active; note: % of control where 0% means no effect; nearly all actives have a fitted effect of over 60% in size
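Cells: Huh7 expressing luciferase under the NPC1 promoter, 1500/well. Seeded 2 h, compound added, incubated 24 h at 37 °C. Luciferase reagent, 10 min ambient, then luminescence.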
ELG1 FLuc counter = qHTS screen for small molecules that inhibit ELG1-dependent DNA repair: Hit Confirmation in Cell-Based Luciferin Assay; shares compounds with ELG1 DNA repair; cell-free firefly luciferase luminescence counter-screen, ViewLux; Potency, µM (highest dose often 46.1 µM), for inactives: top-dose activity change, negative = inhibition, most hits filed as inhibitors; 350 tested, 3% active; note: % is set by controls: 0 for no effect and ±100 for the full control effect
ELG1 Luc conf = HTS assay for small molecules that inhibit ELG1-dependent DNA repair in human embryonic kidney (HEK293T) cells expressing luciferase-tagged ELG1: Hit Confirmation. 670 tested, 68% active. shares compounds with ELG1 DNA repair. AID 624248, 2012. Potency, µM (titrated, usually from 46.1 µM), without a hit: top-dose activity change, negative = inhibition, hits mostly inhibitors. HEK293T ELG1-luciferase levels, luminescence; cells co-treated with 5-fluorouridine; note: % is set by controls: 0 for no effect and ±100 for the full control effect; nearly all actives have a fitted effect of over 55% in size
ELG1 MMS Luc = MMS-stimulated human ELG1 repair inhibition, confirmed. 670 tested, 53% active. shares compounds with ELG1 DNA repair. AID 624249. Potency, µM (highest dose often 46.1 µM), without a hit: at the highest dose activity change, negative = inhibition, actives largely listed as inhibitors. HEK293T luciferase-tagged ELG1 level, MMS stimulated; note: % is set by controls: 0 for no effect and ±100 for the full control effect; nearly all actives have a fitted effect of over 60% in size
ELG1 5-FU = qHTS screen for small molecules that inhibit ELG1-dependent DNA repair: Hit Confirmation with 5FU Viability; shares compounds with ELG1 DNA repair; cell viability with 5-FU, ELG1-dependent repair; Potency, µM (highest dose often 46.1 µM), for the others: at the highest dose activity change, negative = viability loss, actives largely listed as cytotoxic; 670 tested, under 10 active; AID 624250, 2012;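 note: ELG1-luc HEK293T cells cotreated with 5-fluorouridine at 10 µM final; viability measured 16 h after compound addition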
ELG1 MMS viab = qHTS screen for small molecules that inhibit ELG1-dependent DNA repair: Hit Confirmation with MMS Viability; 670 tested, 33% active; Cell viability with MMS, ELG1-dependent DNA repair; Potency, µM (doses to about 46.1 µM), for inactives: top-dose activity change, negative = viability loss, usual class: cytotoxic; shares compounds with ELG1 DNA repair;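 note: ELG1-luc HEK293T cells co-treated with 10 µM MMS; viability read 16 h after compound addition; % is set by controls: 0 for no effect and ±100 for the full control effect; nearly all actives have a fitted effect of over 60% in size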
Cell viab unstim = qHTS screen for small molecules that inhibit ELG1-dependent DNA repair: Hit Confirmation with Unstimulated Viability Assay | shares compounds with ELG1 DNA repair | cell viability counter-screen, unstimulated, luminescence | Potency, µM (highest dose often 45.9 µM), for inactives: at the highest dose activity change, negative = loss of viability, most hits filed as cytotoxic | 900 tested, 8% active | AID 624252, 2012;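 note: compound exposure lasted 16 hours before reading; % is set by controls: 0 for no effect and ±100 for the full control effect; nearly all actives have a fitted effect of over 55% in size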
FLuc biochem = qHTS screen for small molecules that inhibit ELG1-dependent DNA repair: Hit Confirmation in Biochemical Luciferin Assay. shares compounds with ELG1 DNA repair. purified firefly luciferase, luminescence counter-screen. Potency, µM (series often up to 57.5 µM), for inactives: top-dose activity, negative = inhibition, usual class: inhibitors. 350 tested, 10% active. AID 624253, 2012; note: % is set by controls: 0 for no effect and ±100 for the full control effect
* marks the source's active call; other numbers are inactive results; u = inconclusive; x = not tested or not shown; [ ] = another dose, or the depositor's remark. Calls come from the whole dose curve; as a rule, active = well fitted curve in the direction sought with a large enough effect; inconclusive = small, poorly fitted or top-dose-only effect, or another doubt; inactive = no such curve, though single readings can be large; an effect the other way counts as inactive or inconclusive. Potency is the fitted concentration of half-maximal effect.

SMILES	FLuc modulator	ELG1 genotox	Rab9 promoter act	SMN2 splice enh	ELG1 DNA repair	NPC1 promoter act	ELG1 FLuc counter	ELG1 Luc conf	ELG1 MMS Luc	ELG1 5-FU	ELG1 MMS viab	Cell viab unstim	FLuc biochem
COC(=O)c1[nH]c2ccc(C)cc2c1NC(=O)C(C)N1CCN(C2CCCCC2)CC1 (stereo unspecified)	3%	-1%	4%	17%	-15%	-3%	-6%	1.1µM*	u	8%	8%	u	5%
N#Cc1ccc(-c2csc(NC(=O)/C=C/c3cccs3)n2)cc1	u	10%	-7%	-23%	u	-2%	x	x	x	x	x	x	x
CCCOc1cccc(C(=O)NC(=S)Nc2cccc(NC(=O)c3ccccc3Cl)c2)c1	2%	-2%	1%	-18%	u	-8%	x	x	x	x	x	x	x
Cc1cc(C=O)c(C)n1-c1ccc(N2CCCCC2)c([N+](=O)[O-])c1	2%	2%	-3%	3%	-3%	1%	x	x	x	x	x	x	x
CC(C)CCNC(=O)c1ccc2c(SCC(=O)O)c3c(nc2c1)CCCC3	u	2%	-2%	8%	7%	-1%	x	x	x	x	x	x	x
COc1ccc(CCN2C(=O)c3cccc4c(C(=O)N5CCCCC5)ccc(c34)C2=O)cc1OC	-2%	-8%	-6%	-74%	3.7µM*	0%	x	7.9µM*	7.9µM*	u	11µM*	14µM*	x
COC(=O)c1[nH]c2ccc(C)cc2c1NC(=O)CN1CCN(c2ccccc2)CC1	-1%	-26%	-7%	-78%	18µM*	-7%	u	13µM*	18µM*	u	u	25µM*	1%
O=C(NC1CCCCC1)[C@@H]1CSC2c3ccccc3C(=O)N21 (stereo partly specified)	-16%	-2%	-3%	x	3%	1%	x	x	x	x	x	x	x
COc1ccccc1CCNC(=O)C(=O)NCC1CCCN1S(=O)(=O)c1ccccc1 (stereo unspecified)	0%	-12%	0%	x	4.1µM*	-8%	x	14µM*	16µM*	-3%	u	22µM*	x
COc1ccc(C(=O)N/N=C/c2cc(Br)ccc2O)cc1OC	-16%	u	-43%	x	2.1µM*	-33%	x	4µM*	13µM*	19%	16µM*	-13%	x
COc1ccc(C(=O)C[n+]2ccc(N(C)C)cc2)cc1	-1%	-11%	-22%	x	0%	-14%	x	x	x	x	x	x	x
CCOC(=O)CSc1nc(C)c2cc(C)c(C)cc2n1	u	2%	-3%	x	5%	-5%	x	x	x	x	x	x	x
COc1ccc(Cl)cc1NC(=O)Nc1ccc(Br)cn1	-1%	4%	2%	3%	u	9%	x	x	x	x	x	x	x
CCOC(=O)c1[nH]c2cc(OC)c(OC)cc2c1NC(=O)CN1CCN(c2ccc(OC)cc2)C(C)C1 (stereo unspecified)	4%	-9%	-7%	-13%	1.3µM*	0%	u	3.2µM*	36µM*	u	u	41µM*	-4%[115 µM]
CCCCCC1=C2CNC(CC(C)C)(C(=O)OC)C=C2C(C)C1=O (stereo unspecified)	x	x	x	-7%	x	x	x	x	x	x	x	x	x
Cc1cc(Cl)ccc1C(=O)C1CCCN(C(=O)/C=C/c2cnn(C)c2)C1 (stereo unspecified)	3%	-2%	-5%	x	-3%	-2%	x	x	x	x	x	x	x
Cc1cccc(N2CCN(C3=NC(=O)/C(=C\c4cn[nH]c4-c4ccccc4)S3)CC2)c1	1%	1%	-9%	-11%	2.3µM*	-3%	19%	1.4µM*	11µM*	u	u	u	-2%
C[C@H](CO)N1C[C@H](C)[C@@H](CN(C)C(=O)Nc2ccc(C(F)(F)F)cc2)Oc2c(NC(=O)CCC(F)(F)F)cccc2C1=O	x	-1%	x	x	1.8µM*	x	x	3.5µM*	22%	u	9%	-8%	x

Screening results as filed in PubChem.
